Only some compounds are listed: those with a hit (about 4.1% of all), similar ones and a draw of the others.
BoNT-F LC inh = blocks Botulinum neurotoxin F light chain protease. Multiplex microsphere protease cleavage assay, flow cytometry. inhibition, % at 10 µM. 0.22% of 360,000 active. AID 588497; in the data active = inhibition above about 35%, passing the limit was not always enough; inconclusive = no clear call, values can overlap the other calls
Anthrax LF prot = anthrax lethal factor protease inhibition | P15917 | multiplex microsphere protease cleavage assay, LF | inhibition, % at 10 µM | 0.12% of 360,000 active | AID 588501
VHR inh abs = DUSP3 (human) phosphatase inhibition; inhibition, % at 13.3 µM; 0.52% of 290,000 active; recombinant VHR phosphatase, pNPP absorbance; in the data active = inhibition above about 50%
Target sequence (P51452 whole entry, looked up): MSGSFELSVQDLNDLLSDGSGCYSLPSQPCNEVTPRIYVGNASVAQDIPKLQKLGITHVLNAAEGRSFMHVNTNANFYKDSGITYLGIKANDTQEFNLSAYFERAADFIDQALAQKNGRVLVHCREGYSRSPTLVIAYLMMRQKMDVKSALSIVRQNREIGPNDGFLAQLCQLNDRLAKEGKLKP
BoNT A protease = blocks Botulinum neurotoxin A light chain protease; multiplex microsphere protease substrate cleavage, flow cytometry; inhibition, % at 10 µM; 0.17% of 360,000 active
Bead autofluor = counter-screen for toxin protease inhibitors: compound fluorescence; compound autofluorescence counterscreen, microsphere flow cytometry; stronger effect = higher value; fluorescence intensity (no concentration beside the values); 3.1% of 360,000 active; in the data active = fluorescence intensity above about 16000; inconclusive = no clear call, values can overlap the other calls
MazF activator = increases E. coli MazEF RNase cleavage of RNA; activation, % at 20 µM; AID 504720; P0AE70; 0.32% of 350,000 active; FAM/BHQ RNA-DNA oligo cleavage fluorescence, 5 h; in the data active = activation above about 50%
Target sequence (P0AE70 whole entry, looked up): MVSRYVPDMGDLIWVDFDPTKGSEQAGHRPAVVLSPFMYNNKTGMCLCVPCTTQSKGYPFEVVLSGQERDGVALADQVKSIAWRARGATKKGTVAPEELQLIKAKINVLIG
Numbers stand for hits; n = inactive; u = inconclusive; x = no result shown; ! = not confirmed by another sample. Cut-off read from the data, not from the text of the source, unless noted: active = inhibition above about 30%; inconclusive = no clear call, values can overlap the other calls; inactive = below that.

SMILES	BoNT-F LC inh	Anthrax LF prot	VHR inh abs	BoNT A protease	Bead autofluor	MazF activator
COc1ccc(-c2oc3ncnc(N)c3c2-c2ccccc2)cc1	n	n	n	n	21630	n
CC(=O)C1=C(C)Nc2ncnn2C1c1ccc(O)cc1 (stereo not drawn)	n	n	58	n	n	n
C/C=C/Cn1c(Br)nc2c1c(=O)[nH]c(=O)n2C	n	n	n	n	22506	n
O=C(Nc1ccccc1)c1cc2c(=O)c3ccccc3oc2nc1C(F)(F)F	n	n	n	n	n	n
Cc1cc(C)n(CCNC(=O)[C@H]2O[C@@H](n3cnc4c(N)ncnc43)[C@H](O)[C@@H]2O)n1	n	n	x	n	n	x
O=C(Nc1nnc(SCc2ccccc2Cl)s1)C1COc2ccccc2O1 (stereo not drawn)	n	n	n	n	n	n
O=C(NCCCN1CCCC1=O)c1cc2nc(-c3ccco3)cc(C(F)(F)F)n2n1	n	n	n	n	n	n
CC1CCN(c2nc3c(c(=O)n(C)c(=O)n3C)n2CCSc2nc3ccccc3s2)CC1	n	n	n	n	n	n
COc1ccccc1Nc1nnc(SCC(=O)N2CCCC2)s1	n	n	n	u	23377	n
N#CC(c1ccccn1)(c1ncc(C(F)(F)F)cc1Cl)N1CCOCC1 (stereo not drawn)	n	n	n	u	22287	n
COc1ccc(NC(=O)CCc2ccccc2)cc1NC(=O)c1ccco1	n	n	n	n	19700	n
COc1ccc(Cn2nnnc2C(c2ccncc2)N2CCOCC2)cc1 (stereo not drawn)	n	n	n	n	n	n
CC1CCCCC1n1c(=S)[nH]c2ccccc2c1=O (stereo not drawn)	n	n	n	n	23138	n
COc1ccc(C2C(Oc3ccccc3)C(=O)N2c2cc(C)ccc2C)cc1OC (stereo not drawn)	n	n	n	n	20605	n
Cc1ccc2oc(=O)c3cc(C(=O)NCCN4CCc5ccccc5C4)sc3c2c1	n	n	n	n	n	n
Cc1cccc(NC(=O)Cn2c(=O)n(Cc3ccco3)c(=N)c3c4c(sc32)COC(C)(C)C4)c1	n	n	51.9	n	n	n
CN(C)CCCNc1nc2cc(-c3cnn(C)c3)sc2c(=O)n1C	n	n	x	n	n	x
CC(=O)Nc1cccc(OCC(=O)NS(=O)(=O)c2ccc(C)cc2)c1	n	n	n	n	23647	n
CCCCN(Cc1nc2ccccc2c(=O)[nH]1)C(=O)COc1ccc(F)cc1Cl	n	n	x	n	n	n
COc1cc(S(=O)(=O)NC2CCCC2)ccc1F	n	n	n	n	16811	n
O=C(Nc1ccc(C(F)(F)F)cc1)c1cccnc1N1CCOCC1	n	n	n	u	21885	n
C[C@@H]1CCC(=O)N(CC[C@H](Sc2ccccc2)c2ccccc2)CC1	n	n	n	n	n	n
CN(C)Cc1c(O)ccc2occ(C(=O)c3ccccc3)c12	n	n	n	n	22642	n
CCCCN(Cc1cc2cc(OC)ccc2[nH]c1=O)S(=O)(=O)c1ccc(C)cc1	n	n	n	n	n	n
O=C(CN1CCN(S(=O)(=O)N2CCCCC2)CC1)Nc1cc(Cl)ccc1Cl	n	n	n	n	n	n
SMILES	BoNT-F LC inh	Anthrax LF prot	VHR inh abs	BoNT A protease	Bead autofluor	MazF activator
C[C@H]1CN([C@@H](C)CO)S(=O)(=O)c2ccc(-c3ccccc3)cc2O[C@H]1CN(C)C(=O)C1CCC1	n	n	x	n	n	n
Cc1cc(C)cc(NC(=O)C2COc3ccccc3O2)c1 (stereo not drawn)	n	n	x	n	n	n
CC1(C)CC(=NOC(=O)c2ccccc2)CC(C)(C)N1	n	n	n	n	19903	n
N#Cc1cc(-c2ccccc2)cnc1Sc1ccc(Cl)cc1	n	n	n	n	24808	n
O=C(COc1ccc(Br)cc1Br)NC(=S)N1CCCc2ccccc21	n	31	n	n	n	n
COc1cc2nc(C3CC3)n(NC(=O)c3ccc(Cl)cc3)c(=O)c2cc1OC	n	n	n	n	n	n
O=C(Nc1ccc(S(=O)(=O)Nc2ccccn2)cc1)c1cccc(Br)c1	n	n	n	n	n	n
Cc1ccc(S(=O)(=O)N2C[C@H]3C(=O)C[C@@H](c4ccc(Cl)cc4)N(S(=O)(=O)c4ccc(C)cc4)[C@H]3C[C@H]2c2ccccc2)cc1	n	n	x	n	n	x
CC(C)CNC(=S)NNC(=O)c1ccco1	n	n	n	n	22008	n
CC(C)COC(=O)CCn1[nH]c(=O)c2ccccc2c1=O	n	n	n	u	22405	n
COc1cc(NC(=S)NC(C)=O)ccc1NC(=O)C(C)C	n	n	n	n	16967	n
